Assay [1] addresses Androgen receptor (Homo sapiens) (UniProt P10275). Description: qHTS assay for small molecule agonists of androgen receptor signaling (AID 588515; active = well fitted curve in the direction sought with a large enough effect in the signal ratio, with a control signal flat; the % refers to the signal ratio; note: % is set by controls: 0 for no effect and ±100 for the full control effect). The conditions noted are these: AR-UAS-bla HEK293, beta-lactamase ratio, agonist 16 h; stronger effect = higher value. An outline of the steps:
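Stimulation of an AR-responsive β-lactamase reporter in GripTite HEK293 cells was measured after 16 h compound exposure at 37 °C, via CCF4 fluorescence after 2 h RT. EC50 from Hill fits, normalized to R1881 at 30 nM.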

Assay [2] has the same target. Description: qHTS assay for small molecule antagonists of androgen receptor signaling (AID 588516; active = well fitted curve in the direction sought with a large enough effect in the signal ratio, with a control signal flat, not every such curve was filed as active; the % refers to the signal ratio; note: % is set by controls: 0 for no effect and ±100 for the full control effect). Conditions: AR-UAS-bla HEK293, beta-lactamase ratio, antagonist mode, 16 h; series mostly up to 76.8 µM. An outline of the steps:
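AR-UAS-bla GripTite HEK 293 cells (2000/well) treated with compound titrations plus 10 nM R1881 for 16 h at 37C. Beta-lactamase read by CCF4 FRET (460/530 nm); IC50 from Hill fits, normalized to R1881 and DMSO control wells.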
For orientation: qHTS replaces the single test concentration by a dilution series.

Assay [3] addresses Glucocorticoid receptor (Homo sapiens) (UniProt P04150). Put plainly: qHTS assay for small molecule agonists of glucocorticoid receptor signaling (AID 588532; active = well fitted curve in the direction sought with a large enough effect in the signal ratio, with a control signal flat; the % refers to the signal ratio;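 note: 100% = dexamethasone at 0.1 µM and 0% = DMSO only wells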). The conditions noted are these: HeLa MMTV-bla, beta-lactamase ratio, agonist, 18 h; stronger effect = higher value; percent of dexamethasone control, DMSO zero. In outline: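 HeLa GRE-bla reporter cells; 18 h compound exposure at 37 C; 2 h CCF4 loading at room temperature; fluorescence at 460 and 530 nm; EC50 by Hill equation.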

Assay [4] shares this target. Put plainly: qHTS assay for small molecule antagonists of glucocorticoid receptor signaling (AID 588533; active = well fitted inhibition curve with a large enough effect in the signal ratio, with a control signal flat, not every such curve was filed as active; the % refers to the signal ratio; note: % is set by controls: 0 for no effect and ±100 for the full control effect). The conditions noted are these: HeLa MMTV-bla, GRE beta-lactamase ratio, antagonist mode, 18 h; series mostly up to 76.8 µM. In outline:
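Antagonist-mode qHTS: compound titrations added to GRE-bla HeLa cells, then dexamethasone 2 nM final; 18 h, 37 C. CCF4 FRET fluorescence normalized to dexamethasone and DMSO; IC50 from Hill fit.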

The target in assay [5] is Peroxisome proliferator-activated receptor gamma (Homo sapiens) (UniProt P37231). Description: qHTS assay for small molecule agonists of peroxisome proliferator-activated receptor gamma signaling (AID 588536; active = well fitted curve in the direction sought with a large enough effect in the signal ratio, with a control signal flat, not every such curve was filed as active; the % refers to the signal ratio;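 note: 0% = DMSO basal wells and 100% = rosiglitazone at 2 µM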). The conditions noted are these: HEK293 PPARg-UAS-bla, beta-lactamase ratio, 16 h, percent of rosiglitazone response, DMSO as zero; series mostly up to 76.7 µM. The source says:
NIH Chemical Genomics Center [NCGC] U.S. Environmental Protection Agency [EPA] National Institutes of Environmental Health Sciences [NIEHS] National Toxicology Program [NTP] NCGC Assay Overview The Peroxisome proliferator-activated receptors (PPARs) are lipid-activated transcription factors of the nuclear receptor superfamily with three distinct subtypes namely PPAR alpha, PPAR delta (also called PPAR beta) and PPAR gamma. All these subtypes heterodimerizes with Retinoid X receptor (RXR) and these heterodimers regulate transcription of various genes. PPAR-gamma (glitazone receptor) agonists have been used in the treatment of type 2 diabetes and dyslipidaemia. It is involved in the regulation of glucose and lipid metabolism. PPAR-gamma activates certain genes like Paraoxonase 1 which is responsible for hydrolyzing organophosphates. […]
NCGC Assay Protocol Summary Using a beta-lactamase reporter-gene under control of Peroxisome Proliferator-Activated-gamma (PPAR-gamma) response element, a cell-based assay [GeneBLAzer PPAR-gamma-UAS-bla assay developed by Invitrogen] was used to measure PPAR-gamma ligands signaling. […] Library compounds were measured for their ability to stimulate the reporter gene activity. […] The fluorescence intensity (405 nm excitation, 460/530 nm emission) was measured using an EnVision plate reader. […] Detection; Fluorescence; Envision plate reader

The target in assay [6] is Vitamin D3 receptor (Homo sapiens) (UniProt P11473). Put plainly: qHTS assay for small molecule antagonists of vitamin D receptor signaling (AID 588541).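 Note: receptor activated by calcitriol during compound treatment; % is set by controls: 0 for no effect and ±100 for the full control effect.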 Conditions: HEK293T VDR-UAS-bla, beta-lactamase ratio, antagonist mode; series mostly up to 76.7 µM. In outline: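 VDR-UAS-bla HEK293T cells in 2% charcoal-stripped FBS were stimulated with 1-alpha,25-dihydroxyvitamin D3 (3 nM final) plus compound for 16 h at 37 C. The beta-lactamase CCF4 readout was normalized to 50 nM agonist and DMSO, and Hill fits gave IC50.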

Assay [7] addresses Bile acid receptor (Homo sapiens) (UniProt Q96RI1). Description: qHTS assay for small molecule antagonists of farnesoid X receptor signaling (AID 588526). Note: % is set by controls: 0 for no effect and ±100 for the full control effect. The conditions noted are these: HEK293T FXR-UAS-bla, beta-lactamase ratio, antagonist mode; series mostly up to 76.7 µM. An outline of the steps:
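Antagonist mode: titrated compounds tested against chenodeoxycholic acid stimulation (normalized to 50 uM CDCA and DMSO) in GeneBLAzer HEK293T cells for 16 h. Beta-lactamase read by CCF4 fluorescence; IC50 from Hill fits.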

Assay [8] in a line: qHTS assay for small molecule antagonists of peroxisome proliferator-activated receptor delta signaling (AID 588535; active = well fitted inhibition curve with a large enough effect in the signal ratio, with a control signal flat, not every such curve was filed as active; the % refers to the signal ratio;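 for max response: cells co-treated with a PPAR-delta agonist as stimulator during compound exposure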). The conditions noted are these: HEK293T PPARd-UAS-bla, beta-lactamase FRET ratio, 18 h; 460 nm channel. An outline of the steps: (§1)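 Beta-lactamase reporter read-out (405 nm excitation, 460/530 nm emission) after CCF4 loading for 2 hrs at RT. HEK293T PPAR-delta-UAS-bla cells, 2% charcoal/dextran FBS, compounds for 18 hrs at 37 C. Hill fit gave IC50 and efficacy.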

Assay [9] has as its target Peroxisome proliferator-activated receptor delta (Homo sapiens) (UniProt Q03181). Described as above. The conditions noted are these: HEK293T PPARd-UAS-bla, beta-lactamase FRET ratio, 18 h; series mostly up to 76.7 µM. An outline of the steps:
as §1

The target in assay [10] is Peroxisome proliferator-activated receptor gamma (Homo sapiens) (UniProt P37231). Description: qHTS assay for small molecule antagonists of peroxisome proliferator-activated receptor gamma signaling (AID 588537; active = well fitted inhibition curve with a large enough effect in the signal ratio, with a control signal flat, not every such curve was filed as active; the % refers to the signal ratio;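 note: reporter cells co-stimulated with 50 nM rosiglitazone agonist during compound treatment; % of control where 0% means no effect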). The conditions noted are these: HEK293 PPARg-UAS-bla, beta-lactamase ratio, antagonist mode; series mostly up to 76.8 µM. An outline of the steps:
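Read-out: CCF4 fluorescence (ex 405, em 460/530 nm) after 2 h at RT. Cells were HEK293 carrying a UAS-bla reporter and treated 16 h at 37 C with compound plus rosiglitazone (50 nM final). Normalized to rosiglitazone and DMSO.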

Records with an inconclusive call do not appear. The source made the active and inactive calls. Unless noted, calls come from the whole dose curve.

Chain of Vitamin D3 receptor (Homo sapiens) (P11473 whole entry, looked up): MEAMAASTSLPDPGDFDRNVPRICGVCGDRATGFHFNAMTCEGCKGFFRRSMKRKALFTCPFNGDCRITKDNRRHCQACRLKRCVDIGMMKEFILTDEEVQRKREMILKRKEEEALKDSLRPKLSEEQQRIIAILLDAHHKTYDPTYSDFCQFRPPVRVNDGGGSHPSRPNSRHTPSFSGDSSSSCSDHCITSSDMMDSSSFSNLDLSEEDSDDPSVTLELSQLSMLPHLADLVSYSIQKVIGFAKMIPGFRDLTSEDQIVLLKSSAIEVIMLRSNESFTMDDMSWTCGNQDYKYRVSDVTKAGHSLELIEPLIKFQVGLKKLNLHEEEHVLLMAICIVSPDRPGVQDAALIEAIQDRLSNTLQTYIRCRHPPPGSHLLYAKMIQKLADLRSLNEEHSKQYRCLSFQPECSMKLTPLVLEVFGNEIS
Chain of Peroxisome proliferator-activated receptor gamma (Homo sapiens) (P37231 whole entry, looked up): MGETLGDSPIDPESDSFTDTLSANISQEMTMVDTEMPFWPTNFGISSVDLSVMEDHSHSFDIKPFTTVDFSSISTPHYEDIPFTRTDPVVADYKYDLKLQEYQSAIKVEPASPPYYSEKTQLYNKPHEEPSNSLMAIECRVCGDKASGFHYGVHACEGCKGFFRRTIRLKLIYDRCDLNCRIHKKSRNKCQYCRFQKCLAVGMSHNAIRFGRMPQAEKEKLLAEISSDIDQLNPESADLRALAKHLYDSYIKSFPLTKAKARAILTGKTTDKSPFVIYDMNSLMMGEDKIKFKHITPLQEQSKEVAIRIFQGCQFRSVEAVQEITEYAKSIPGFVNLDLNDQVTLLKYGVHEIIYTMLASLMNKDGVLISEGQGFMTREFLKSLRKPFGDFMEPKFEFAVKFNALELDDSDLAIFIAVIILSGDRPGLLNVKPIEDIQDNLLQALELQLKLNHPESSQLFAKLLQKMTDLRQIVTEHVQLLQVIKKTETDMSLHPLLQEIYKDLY
Chain of Glucocorticoid receptor (Homo sapiens) (P04150 whole entry, looked up): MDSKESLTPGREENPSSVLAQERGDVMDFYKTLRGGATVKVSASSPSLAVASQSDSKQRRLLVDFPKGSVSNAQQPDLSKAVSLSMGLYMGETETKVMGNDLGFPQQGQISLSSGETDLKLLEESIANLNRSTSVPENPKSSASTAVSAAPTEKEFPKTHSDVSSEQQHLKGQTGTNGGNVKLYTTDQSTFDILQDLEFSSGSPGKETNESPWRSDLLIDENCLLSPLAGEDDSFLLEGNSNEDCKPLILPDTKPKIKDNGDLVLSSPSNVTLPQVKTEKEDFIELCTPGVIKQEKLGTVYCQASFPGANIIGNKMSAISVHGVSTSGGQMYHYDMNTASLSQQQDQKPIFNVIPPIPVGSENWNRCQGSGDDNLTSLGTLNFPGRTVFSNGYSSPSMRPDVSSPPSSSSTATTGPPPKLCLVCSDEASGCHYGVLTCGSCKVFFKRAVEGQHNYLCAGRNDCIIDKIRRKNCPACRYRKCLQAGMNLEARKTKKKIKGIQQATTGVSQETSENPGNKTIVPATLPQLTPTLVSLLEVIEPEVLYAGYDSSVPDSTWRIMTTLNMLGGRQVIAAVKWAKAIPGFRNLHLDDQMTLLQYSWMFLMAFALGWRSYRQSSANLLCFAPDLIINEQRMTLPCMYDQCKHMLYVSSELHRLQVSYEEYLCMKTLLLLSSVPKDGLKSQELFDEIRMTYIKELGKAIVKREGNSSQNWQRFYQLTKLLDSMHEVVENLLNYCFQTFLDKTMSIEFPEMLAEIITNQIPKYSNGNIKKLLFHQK
Chain of Peroxisome proliferator-activated receptor delta (Homo sapiens) (Q03181 whole entry, looked up): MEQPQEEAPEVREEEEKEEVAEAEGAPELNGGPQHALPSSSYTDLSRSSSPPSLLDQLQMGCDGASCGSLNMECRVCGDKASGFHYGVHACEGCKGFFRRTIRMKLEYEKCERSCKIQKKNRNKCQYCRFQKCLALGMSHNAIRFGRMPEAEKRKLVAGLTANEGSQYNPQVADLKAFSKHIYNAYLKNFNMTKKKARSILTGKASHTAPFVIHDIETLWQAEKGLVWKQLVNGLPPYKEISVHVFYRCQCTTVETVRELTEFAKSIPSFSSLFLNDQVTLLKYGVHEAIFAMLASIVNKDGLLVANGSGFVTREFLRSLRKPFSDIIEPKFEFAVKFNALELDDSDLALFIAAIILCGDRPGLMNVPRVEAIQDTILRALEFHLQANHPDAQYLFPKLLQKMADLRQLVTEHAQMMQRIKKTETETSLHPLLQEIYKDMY
Chain of Androgen receptor (Homo sapiens) (P10275 whole entry, looked up): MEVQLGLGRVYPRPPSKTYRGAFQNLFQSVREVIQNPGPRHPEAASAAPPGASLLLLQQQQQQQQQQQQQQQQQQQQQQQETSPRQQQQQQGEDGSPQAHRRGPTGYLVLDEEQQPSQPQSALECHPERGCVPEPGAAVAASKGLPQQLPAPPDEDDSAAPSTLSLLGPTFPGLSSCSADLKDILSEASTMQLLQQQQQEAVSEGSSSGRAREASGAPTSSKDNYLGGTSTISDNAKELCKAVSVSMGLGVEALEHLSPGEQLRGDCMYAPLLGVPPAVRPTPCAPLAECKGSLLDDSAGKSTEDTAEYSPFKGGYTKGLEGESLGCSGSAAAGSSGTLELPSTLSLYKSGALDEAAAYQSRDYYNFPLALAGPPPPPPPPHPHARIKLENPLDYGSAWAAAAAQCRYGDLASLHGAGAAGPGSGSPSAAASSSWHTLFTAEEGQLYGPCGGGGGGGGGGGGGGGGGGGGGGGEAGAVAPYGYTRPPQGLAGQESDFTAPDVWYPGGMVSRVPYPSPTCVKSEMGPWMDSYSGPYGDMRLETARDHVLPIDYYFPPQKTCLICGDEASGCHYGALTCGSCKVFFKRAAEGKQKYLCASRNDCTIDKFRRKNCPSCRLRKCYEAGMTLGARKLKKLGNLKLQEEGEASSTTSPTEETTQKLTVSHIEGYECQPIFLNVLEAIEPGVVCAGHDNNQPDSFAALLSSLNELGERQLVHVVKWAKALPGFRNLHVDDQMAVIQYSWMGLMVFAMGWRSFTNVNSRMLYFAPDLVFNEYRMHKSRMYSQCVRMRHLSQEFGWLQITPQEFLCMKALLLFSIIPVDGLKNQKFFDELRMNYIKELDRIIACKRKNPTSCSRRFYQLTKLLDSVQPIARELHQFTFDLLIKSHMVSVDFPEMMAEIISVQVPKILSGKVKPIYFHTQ
Chain of Bile acid receptor (Homo sapiens) (Q96RI1 whole entry, looked up): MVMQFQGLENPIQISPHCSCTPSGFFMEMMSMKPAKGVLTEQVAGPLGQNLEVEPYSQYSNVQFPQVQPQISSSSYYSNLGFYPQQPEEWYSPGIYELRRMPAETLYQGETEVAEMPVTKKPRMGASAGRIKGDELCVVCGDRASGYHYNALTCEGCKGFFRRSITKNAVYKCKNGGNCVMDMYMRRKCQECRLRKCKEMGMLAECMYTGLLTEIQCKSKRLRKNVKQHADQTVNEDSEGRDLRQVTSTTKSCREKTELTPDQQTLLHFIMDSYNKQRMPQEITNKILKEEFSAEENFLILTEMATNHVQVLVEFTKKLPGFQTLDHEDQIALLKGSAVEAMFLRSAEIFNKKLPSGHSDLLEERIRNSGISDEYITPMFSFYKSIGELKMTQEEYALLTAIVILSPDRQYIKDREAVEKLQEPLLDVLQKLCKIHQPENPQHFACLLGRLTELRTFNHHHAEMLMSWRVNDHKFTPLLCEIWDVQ

As to `COc1ccc(CCC(=O)c2c(O)cc(O[C@@H]3O[C@H](CO)[C@@H](O)[C@H](O)[C@H]3O[C@@H]3O[C@@H](C)[C@H](O)[C@@H](O)[C@H]3O)cc2O)cc1O`, the activation was 12.1% (inactive) in assay [1] and -0.542% (inactive) in assay [3]. For the same compound, the outcome in [2], in assay [4], in assay [5] and in assay [6] was inactive.
In the case of `C=C1C[C@]23C[C@@]1(O)CC[C@H]2[C@@]12C=C[C@H](O)[C@@](C)(C(=O)O1)[C@H]2[C@@H]3C(=O)O`, the result in [7], in [4], in [9], in assay [5], in assay [10] and in [6] was inactive. Moreover, the activation in assay [3] is -5.06% (inactive). Moreover, the max response in assay [8] amounted to 8.68%.
As to `O=C(/C=C/C=C/c1ccc2c(c1)OCO2)N1CCCCC1`, the max response in assay [8] is -63.1%. In addition, the result in assay [9] and in [6] was inactive.

(Values after PubChem BioAssay (NCATS).)
